Assay results: ChEMBL document CHEMBL3433997, “St. Jude Leishmania screening dataset” (2016)
“And” between values parts separate entries of the source, which are not always exact repeats. Equal values may be shown once.

Columns and labels:
Format in all cases: functional
[1] = biological target: Solute carrier family 2, facilitated glucose transporter member 1 (Homo sapiens) (UniProt P11166); assay: ST_JUDE_LEISH: Cytotoxicity at 2uM final concentration against transgenic Leishmania Mexicana promastigotes LmGLUT1 that are glucose transport deficient and complemented with the human glucose transporter GLUT1. Activity is measured by DNA content using SYBR green in vitro
[2] = biological target: Hexose transporter 1 (Plasmodium falciparum) (UniProt O97467); assay: ST_JUDE_LEISH: Cytotoxicity at 2uM final concentration against transgenic Leishmania Mexicana promastigotes LmPfHT that are glucose transport deficient and complemented with the Plasmodium falciparum hexose transporter. Activity is measured by DNA content using SYBR green in vitro
[3] = biological target: Glucose transporter (Leishmania mexicana) (UniProt O61059); assay: ST_JUDE_LEISH: Cytotoxicity at 2uM final concentration against transgenic Leishmania Mexicana promastigotes LmGT2 that are glucose transport deficient and complemented with the L. Mexicana glucose transporter 2. Activity is measured by DNA content using SYBR green in vitro

Solute carrier family 2, facilitated glucose transporter member 1 (Homo sapiens), sequence (P11166 whole entry): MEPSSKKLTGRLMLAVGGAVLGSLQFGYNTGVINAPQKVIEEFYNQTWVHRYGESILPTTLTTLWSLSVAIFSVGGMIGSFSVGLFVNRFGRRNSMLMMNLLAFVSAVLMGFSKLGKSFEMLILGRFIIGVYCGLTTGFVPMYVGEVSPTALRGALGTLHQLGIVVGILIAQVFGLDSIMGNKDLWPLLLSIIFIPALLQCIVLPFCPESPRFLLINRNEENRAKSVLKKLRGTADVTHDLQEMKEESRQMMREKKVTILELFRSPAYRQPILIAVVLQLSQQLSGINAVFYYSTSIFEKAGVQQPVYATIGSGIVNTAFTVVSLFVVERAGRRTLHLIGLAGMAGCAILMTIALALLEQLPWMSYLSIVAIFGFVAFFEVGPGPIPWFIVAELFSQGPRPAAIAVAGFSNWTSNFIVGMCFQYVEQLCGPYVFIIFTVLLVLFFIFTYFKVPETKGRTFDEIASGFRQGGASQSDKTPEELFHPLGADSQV

| Structure (SMILES) | inhibition [1] | inhibition [2] | inhibition [3] |
| --- | --- | --- | --- |
| CC1=C(C(=O)NC2CCC(CN3CCC(c4c[nH]c5ccccc45)CC3)CC2)Cc2ccccc21 (stereo unspecified) | -3.48% and -2.8% | 2.28% and -2.66% | -4.68% and 10.4% |
| CC(Cc1ccc(SCCSc2ccccc2)cc1)NCC(O)c1cccc(Cl)c1 (stereo unspecified) | 0.69% | -0.5% | 1.16% |
| COc1ccccc1CC(C)NCC(O)c1cccc(Cl)c1 (stereo unspecified) | -0.34% | 4.23% | 1.87% |
| O=C(c1cc(C(F)(F)F)cc(C(F)(F)F)c1)N1CCC(CCN2CCC3(CC2)C(=O)NCN3c2ccccc2)CC1Cc1ccc(Cl)c(Cl)c1 (stereo unspecified) | 6.32% | 10.7% | 6.06% |
| Cc1cc(O)cc2c(C3CCN(CC4CCC(NC(=O)/C=C/c5ccccc5Cl)CC4)CC3)c[nH]c12 (stereo unspecified) | 4.47% | 4.35% | 3.52% |
| CC[C@H]1CN2CCc3cc(OC)c(OC)cc3[C@@H]2C[C@@H]1C[C@H]1NCCc2c1cc(OC)c(O)c2I | 93.9% | 96.6% | 90% |
| Cc1c(C)c2c(c(C)c1O)CC[C@@](C)(C(=O)N1CCC(CN3CCC(c4c[nH]c5ccccc45)CC3)CC1)O2 | -0.93% | -1.76% | -3.6% |
| O=C(/C=C/c1ccc(Cl)c(Cl)c1)NCCCCCN1C2CCC1CC(c1c[nH]c3ccccc13)C2 (stereo unspecified) | 0.42% | 1.9% | 2.33% |
| CS(=O)(=O)Nc1ccc2[nH]cc(C3CC4CCC(C3)N4CC3CCC(NC(=O)/C=C/c4ccc(Cl)c(Cl)c4)CC3)c2c1 (stereo unspecified) | 5.91% | 5.37% | 5.09% |
| CC[C@H]1CN2CC[C@@H]1C[C@H]2[C@H](O)c1cc(-c2ccc(Cl)c(Cl)c2)nc2ccc(O)cc12 | -0.36% | -1.15% | -0.47% |
| CC(Cc1ccc(OCCCCOc2ccccc2)cc1)NCCC1CCCN1C (stereo unspecified) | 103% | 97.7% | 103% |
| COc1cccc(CCNC(C)Cc2ccc(OCCCCOc3ccccc3)cc2)c1 (stereo unspecified) | 95% | 96.3% | 101% |
| CC(C)CNCc1cccc(-c2cccc(CN(C(=O)c3cccs3)C3CCN(Cc4ccccc4)CC3)c2)c1 | 11.3% | 7.75% | 6.04% |
| C[C@H](Cc1ccc(OCCCCCCOc2ccccc2)cc1)NC[C@H](O)c1cccc(Cl)c1 | -0.31% | -0.04% | -0.25% |
| COc1ccc(CCNCc2ccc3nc(N)cc(C)c3c2)cc1 | -3.73% | -2.84% | -2.66% |
| C=C[C@H]1CN2CC[C@H]1C[C@H]2[C@H](O)c1cc(/C=C/c2ccc(F)cc2)nc2ccc(OC)cc12 | 2.95% | 0.72% | 2.4% |
| Cc1ccc2c(C3=CCN(CCCCC4(C)C(=O)Nc5ccccc54)CC3)c(C)[nH]c2c1 (stereo unspecified) | 0.29% | 0.34% | -0.56% |
